Experimental data as given in PubChem BioAssay AID463173 (ICCB-Longwood Screening Facility, Harvard Medical School, 2010).
About 4,300 (8.3%) of roughly 52,000 compounds were called active. Rule as the data show it: active = survival mostly below about 52% (no sharp cut-off); inactive = mostly above about 56%. The full list was thinned out, with actives kept by preference.

Tested on: DeltatarO mutant
Assay: S. aureus survival, RN4220 and DeltatarO strains – OD600, teichoic acid synthesis inhibitors, primary screen (AID 463173)
Conditions: S. aureus RN4220 wild type/DeltatarO growth, OD600, 18 h, stronger effect = lower value, screened at 18.75 µg/mL (by protocol)

Row | Structure (SMILES) | survival
1 | CCOc1ccc(CNC(=O)C2CCN(S(=O)(=O)c3cn(C)cn3)CC2)cc1 | 99% (inactive)
2 | CCOc1ccc(OCC)c(Nc2nc3ccc(C(=O)c4ccccc4)cc3n3cnnc23)c1 | 77% (inactive)
3 | O=C(Nc1nnc(S(=O)(=O)Nc2ccccc2)s1)c1ccccc1Cl | 52% (inactive)
4 | Cc1cc(C)n(-c2nc3ccccc3nc2Nc2ccc(N(C)C)cc2)n1 | -2% (active)
5 | O=C(Cn1c(SCCOc2ccc(Cl)cc2)nc2ccccc21)N1CCCCC1 | 50% (inactive)
6 | CC(C)CCNC(=O)c1cnc2sc(N3CCCCCC3)nn2c1=O | 78% (inactive)
7 | Cc1ccc(NC(=O)Cn2c(=O)oc3cc(S(=O)(=O)N4CCCC4)ccc32)cc1F | 113% (inactive)
8 | CC(=O)c1ccc(NS(=O)(=O)c2ccc3[nH]c4c(c3c2)CCCCCC4)cc1 | 84% (inactive)
9 | COc1ccc(NC(=O)c2oc3ccccc3c2NC(=O)C2CCCCC2)c(OC)c1 | 74% (inactive)
10 | Cc1cc(OCC(=O)Nc2ccc(C(=O)OC3CCCCC3)cc2)cc(C)c1Cl | 50% (inactive)
11 | CCc1ccccc1-n1nnc(-c2nc(-c3ccccc3F)no2)c1C | 102% (inactive)
12 | COc1ccc(CNC(=O)c2cc3c(=O)n(Cc4ccc(OC)cc4)ccc3nc2C)cc1 | 66% (inactive)
13 | CCc1ccccc1NC(=O)CSc1nc2c(c(=O)[nH]1)CN(Cc1ccccc1OC)CC2 | 75% (inactive)
14 | O=C(Nc1nnc(S(=O)(=O)N2CCCC2)s1)c1ccccc1F | 28% (active)
15 | CCOc1ccc(S(=O)(=O)N(CC(=O)N2CCCCC2)c2ccccc2)cc1 | 60% (inactive)
16 | CCOc1ccc(Nc2nc(C)c(NC(=O)c3ccc(C)cc3)c(Nc3ccc(OCC)cc3)n2)cc1 | 123% (inactive)
17 | COc1ccc(CC(=O)NCc2ccc3c(c2)CCN3C(=O)c2ccc(C)cc2)cc1OC | 99% (inactive)
18 | Cc1cccc(Cn2c(C)c(C)c3cc(C(=O)NCc4ccco4)ccc32)c1 | 94% (inactive)
19 | CCOC(=O)c1cnc2c(ccc3ccccc32)c1Nc1ccc(OC)c(OC)c1 | 7% (active)
20 | COc1ccc(-c2cc(C(F)(F)F)nc(SCCC(=O)Nc3ccccc3F)n2)cc1 | 77% (inactive)
21 | O=C(Nc1ccccc1)C1CCN(S(=O)(=O)c2ccc3c(c2)CCCN3C(=O)C2CCC2)CC1 | 95% (inactive)
22 | CCc1ccccc1NC(=O)N1CCOc2ccccc21 | 106% (inactive)
23 | Cc1ccc(CNC(=O)Cn2c(=O)n(Cc3ccc(F)cc3)c(=O)c3sc4ccccc4c32)cc1 | 92% (inactive)
24 | CC1CCN(S(=O)(=O)c2cc(C(=O)N3CCN(c4ccccc4F)CC3)n(C)c2)CC1 | 70% (inactive)

Row | Structure (SMILES) | survival
25 | CCc1ccccc1NC(=O)Cn1c(-c2nonc2N)nc2ccccc21 | 86% (inactive)
26 | COc1ccc(CNC(=O)CCS(=O)(=O)c2ccc3c(c2)CC(C)N3C(=O)C2CC2)cc1 (stereo not given) | 95% (inactive)
27 | O=C(Nc1ccc2nc(SCC(=O)N3CCOCC3)sc2c1)c1cccc(Br)c1 | 29% (active)
28 | O=C(COc1ccccc1)Nc1ccc(S(=O)(=O)N(Cc2ccccc2)c2ccccc2)cc1 | 61% (inactive)
29 | COc1cccc(N2CCN(c3ncc4c(n3)CCN(Cc3ccc(Br)cc3)C4)CC2)c1 | 79% (inactive)
30 | COc1ccc(CNC(=O)C2CCN(S(=O)(=O)c3ccc(F)cc3)CC2)cc1 | 71% (inactive)
31 | COc1ccc(Cn2ccc3nc(C)c(C(=O)Nc4ccc(OC)cc4)cc3c2=O)cc1 | 89% (inactive)
32 | COc1ccc(CNC(=O)c2cc3cc4ccc(C)cc4nc3o2)cc1 | 74% (inactive)
33 | Cc1cc(C)c(Cn2c(=O)n(-c3ccccc3Cl)c(=O)c3c(C)c(C(=O)N(C)C)sc32)c(C)c1 | 86% (inactive)
34 | Cc1cccc(C(=O)Nc2ccc(OCc3cc(=O)n4ccc(C)cc4n3)cc2)c1 | 81% (inactive)
35 | Cc1ccc(C)c(NC(=O)C(Cc2ccccc2)n2cccc2)c1 (stereo not given) | 107% (inactive)
36 | Cc1ccc(CNC(=O)CN2CCN(Cc3ccc(F)cc3)C2=O)cc1 | 95% (inactive)
37 | COc1cccc(-c2nnc(SCC(=O)N3CCCCC3)o2)c1 | 98% (inactive)
38 | Cc1ccc(NC(=O)CSc2nnc(C)c(=O)[nH]2)cc1 | 70% (inactive)
39 | N#C/C(=C\c1cn(Cc2ccc(C#N)cc2)c2ccccc12)C(=O)NCc1ccco1 | 67% (inactive)
40 | CCS(=O)(=O)c1oc(-c2ccc(F)cc2)nc1S(=O)(=O)c1ccccc1 | -5% (active)
41 | CCc1ccccc1NC(=O)C1=C(C)C(=O)OC12CCCCCC2 | 58% (inactive)
42 | Cc1cccc(OCc2nc(CC(=O)Nc3ccc(C)cc3C)cs2)c1 | 79% (inactive)
43 | COc1ccc(C)c2sc(N3CCN(C(=O)c4ccco4)CC3)nc12 | 17% (active)
44 | CCCOC(=O)c1c(-c2ccccc2)c(-c2ccccc2)nn(C)c1=O | 60% (inactive)
45 | CCCCCn1c(-c2ccc(OC)c(OC)c2)nc2ccccc21 | 1% (active)
46 | CCc1ccc2oc(-c3ccc(NC(=O)c4cc(OC)c(OC)c(OC)c4)cc3)nc2c1 | 57% (inactive)
47 | CCOc1ccc(NC(=O)c2oc3ccccc3c2NC(=O)C(C)(C)C)cc1 | 38% (active)
48 | O=C(NCCc1ccccc1Cl)C1CCN(c2nc3ccccc3nc2C(F)(F)F)CC1 | 37% (active)

Row | Structure (SMILES) | survival
49 | CCOc1cccc(CNc2ccc(O)cc2)c1OCc1ccccc1Cl | 68% (inactive)
50 | Cc1oc(-c2ccccc2F)nc1CSCC(=O)NCc1ccccc1 | 41% (active)
51 | COc1ccc(N(CC(=O)Nc2cccc(C(C)=O)c2)S(=O)(=O)c2ccccc2)c(OC)c1 | 48% (active)
52 | O=C(NCCn1cc(SCc2cccc(F)c2)c2ccccc21)c1cccc(C(F)(F)F)c1 | 35% (active)
53 | CCc1ccc(NC(=O)Cn2nc(C(F)(F)F)c3c2CCCC3)cc1 | 94% (inactive)
54 | O=C(CSc1oc(-c2ccco2)nc1S(=O)(=O)c1ccc(Br)cc1)c1ccccc1 | 47% (active)
55 | COc1cccc(Nc2cc(-c3ccccc3)nc(C)n2)c1 | 37% (active)
56 | Cc1c(C(=O)N2CCC(C)CC2)c(S(=O)(=O)NCc2ccccc2)c(C)n1C | 66% (inactive)
57 | Cc1cc(Nc2ccc(C)c(Cl)c2)n2nc(-c3ccccc3)nc2n1 | 57% (inactive)
58 | CC(C)c1ccc(NC(=O)c2ccc3c(c2)CCN3S(=O)(=O)c2ccccc2)cc1 | 44% (active)
59 | O=C(Cn1cc(C(=O)c2ccco2)c2ccccc21)Nc1ccccc1Cl | 80% (inactive)
60 | CCOc1ccc(C2C(C(N)=O)=C(C)Nc3nc(-c4cccc(Cl)c4)nn32)cc1OC (stereo not given) | 74% (inactive)
61 | CCCCc1ccc(NC(=O)CSc2nc3ccccc3nc2N2CCOCC2)cc1 | 30% (active)
62 | Cc1ccc(NC(=O)COc2ccc3oc4c(c3c2)CCCC4)cc1C | 70% (inactive)
63 | Cc1ccc(CNC(=O)CCCN2C(=O)CCn3nc(-c4cn(C)c5ccccc45)cc32)cc1 | 87% (inactive)
64 | Cc1cccc(NC(=O)c2ccc3c(c2)CCN3S(=O)(=O)c2ccccc2)c1C | 38% (active)
65 | COc1cccc2c1Oc1nc(-c3ccccc3)nc(SCC(=O)N3CCCCC3)c1C2 | 100% (inactive)
66 | COc1ccc(CNC(=O)CCc2c(C)nc3c(c2C)c(=O)n(C)c(=O)n3C)cc1 | 115% (inactive)
67 | COc1ccc(CNC(=O)CCc2c(C)c3cc4c(C)c(C)oc4cc3oc2=O)cc1OC | 104% (inactive)
68 | COc1cccc(CN(Cc2ccco2)C(c2ccc(OC)c(OC)c2)c2nnnn2Cc2ccccc2)c1 (stereo not given) | 67% (inactive)
69 | O=C(Nc1ccc2nn(-c3ccc(Cl)cc3)nc2c1)c1cc2ccccc2o1 | 65% (inactive)
70 | CC(=O)Oc1ccc(Nc2nc3nonc3nc2Nc2ccccc2)cc1 | 83% (inactive)
71 | Cc1nc2c(c(C)nn2-c2ccccc2)c(C)c1CCC(=O)NCc1ccccc1 | 70% (inactive)
72 | COc1ccc2c(c1)c1c(c(=O)n(-c3ccc(F)c(Cl)c3)c(=O)n1Cc1ccccc1C)n2C | 83% (inactive)

Row | Structure (SMILES) | survival
73 | N#Cc1ccccc1NC(=O)CSC1=NCCS1 | 99% (inactive)
74 | O=c1c(S(=O)(=O)c2cccc(Cl)c2)cn(Cc2ccccc2)c2cc(N3CCOCC3)c(F)cc12 | 83% (inactive)
75 | COc1ccc(-c2cc(C(F)(F)F)nc(NCc3ccc(F)cc3)n2)cc1 | 1% (active)
76 | Cc1ccc2c(=O)cc(C(=O)Nc3sc4c(c3C(=O)NCc3ccco3)CCCC4)oc2c1C | 80% (inactive)
77 | CCN(CC)CCCNC(=O)CN1C(=O)COc2ccc(S(=O)(=O)N3CCC(C)CC3)cc21 | 101% (inactive)
78 | COc1cc(OC)cc(C(=O)Nc2cc(-c3nc4ccccc4s3)ccc2OC)c1 | 42% (active)
79 | CCCCOC(=O)c1cccc(NC(=O)c2cc3ccccc3o2)c1 | 1% (active)
80 | COc1cc(OC)c(NC(=O)CC(c2cccs2)N2Cc3ccccc3C2=O)cc1Cl (stereo not given) | 92% (inactive)
81 | COc1ccc(-n2c(SCC(=O)c3ccccc3)nc3c([nH]c4ccccc43)c2=O)cc1 | 98% (inactive)
82 | O=C(C1CCN(S(=O)(=O)c2ccc3c(c2)OCCO3)CC1)N1CCN(c2nc3ccccc3s2)CC1 | 109% (inactive)
83 | Cc1ccc(CNc2cc(C)nc3nc(-c4ccc(C)cc4)nn23)cc1 | 69% (inactive)
84 | Cc1ccc(NS(=O)(=O)c2ccc3c(c2)NC(=O)C(C)C(=O)N3)cc1F (stereo not given) | 69% (inactive)
85 | CN(C)c1ccc(CNc2nc(-c3ccco3)nn2C(=O)c2cccc([N+](=O)[O-])c2)cc1 | 66% (inactive)
86 | CC1CCN(C(=O)Cn2c(=O)oc3cc(S(=O)(=O)N4CCCCC4)ccc32)CC1 | 86% (inactive)
87 | CN(C)Cn1c(O)c(N=NC(=O)c2ccccc2)c2ccccc21 | 93% (inactive)
88 | COc1ccc(-c2noc(CC(=O)Nc3ccc(Br)cc3C)n2)cc1 | 59% (inactive)
89 | O=C(Nc1cc(C(F)(F)F)ccc1Cl)c1cc(-c2ccc3c(c2)OCCO3)on1 | 116% (inactive)
90 | CC1=C(C(=O)NCc2cccc(F)c2)C2(CCCCC2)OC1=O | 37% (active)
91 | Cc1ccc(C)c(N2CCN(S(=O)(=O)c3ccc4c(c3)CC(=O)N4C)CC2)c1 | 125% (inactive)
92 | Cc1nn(-c2nc(-c3ccc(F)cc3)cc(C(F)(F)F)n2)c(C)c1Cl | 5% (active)
93 | O=C(CSc1nnc(CNC(=O)c2c(F)cccc2Cl)o1)Nc1cccc(F)c1 | 82% (inactive)
94 | Cc1ccc2[nH]c3nc(NN)nnc3c2c1 | 77% (inactive)
95 | CC1CCC(NC(=O)CCc2cn(Cc3ccc(F)cc3)c3ccccc23)CC1 (stereo not given) | 60% (inactive)
